High-throughput results: PubChem, National Center for Advancing Translational Sciences (NCATS)
In the library only some 6.5% were active in any assay of this set; here they are far more common.
VACV mCherry inh – inhibitors of vaccinia virus infection (mCherry reporter signal) | Potency, µM (doses to about 36.5 µM), hits mostly inhibitors | Vaccinia virus mCherry reporter infection, fluorescence | hit rate 0.63% among 310,000; calls by dose curve; tested in A549 cells; also: nearly all actives have a fitted effect of over 35% in size
Marburg entry inh – inhibitors of Marburg virus binding or cell entry | Marburg virus pseudotyped entry inhibition, cell reporter | Potency, µM (series often up to 37.8 µM), actives largely listed as inhibitors | hit rate 1.8% among 300,000; calls by dose curve; tested in HEK293 cells
Lassa entry inh – inhibitors of Lassa virus binding or cell entry | Lassa virus pseudotype entry inhibition, cell reporter | Potency, µM (titrated, usually from 37.9 µM), actives largely listed as inhibitors | hit rate 1.2% among 300,000 | AID 540256; calls by dose curve; tested in HEK293 cells; also: nearly all actives have a fitted effect of over 50% in size
FMDV inh – foot and mouth disease virus antiviral activity; Potency, µM (series often up to 57.9 µM), actives largely listed as inhibitors; FMDV antiviral cell-based qHTS; hit rate 1.2% among 410,000; calls by dose curve; tested in HEK293T cells; also: read-out not given here; nearly all actives have a fitted effect of over 45% in size
VACV Venus inh – vaccinia inhibition (Venus reporter). AID 720580. hit rate 0.46% among 330,000. Vaccinia virus Venus reporter expression, fluorescence. Potency, µM (doses to about 36.5 µM), most hits filed as inhibitors; calls by dose curve; tested in A549 cells; also: nearly all actives have a fitted effect of over 30% in size
HCMV inh – inhibitors of human cytomegalovirus. hit rate 4.5% among 410,000. HFF cells, HCMV-luciferase reporter, 72 h; active compounds read low. AID 1259415. activity change, negative = inhibition, % at 57.5 µM; in the data active = activity change below about -60%; inconclusive = no clear call, values can overlap the other calls; inactive = above about -39%
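Cell-based, HFFs, 1000 cells/well, 16 h 37C; cpds in DMSO + HCMV-luc, MOI 1 PFU/cell; 72 h 37C; OneGlo luminescence after 5 min RT; norm. to buffer vs Salinomycin 10uM.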
Each line names hits and unclear results; the compound was inactive in the other large screens.

Cc1ccc2ccccc2[n+]1CCCS(=O)(=O)[O-]	none
Cc1cc(NC(=O)CSc2nnc(-c3ccccc3)n2C)no1	none
CC(=O)Nc1ccc(NC(=O)c2ccc(COc3ccccc3)cc2)cc1	none (no result: VACV mCherry inh, Marburg entry inh, Lassa entry inh, VACV Venus inh)
CC1Cc2ccccc2N1c1ncnc2nc[nH]c12 (configuration not stated)	Lassa entry inh inconclusive (no result: HCMV inh)
CS(=O)(=O)c1ccc(-c2ccc3c(c2)CC(CNC(=O)C2(N4CCOCC4)CCCCC2)O3)cc1 (configuration not stated)	VACV Venus inh inconclusive (no result: Marburg entry inh, Lassa entry inh, HCMV inh)
NC(=Nc1ccccc1)NN=Cc1c[nH]c2ccccc12	Marburg entry inh inconclusive, FMDV inh inconclusive, VACV Venus inh inconclusive, HCMV inh -85
CCOC(=O)N1CCC(NC(=O)C2CCCN(Cc3nc(-c4cccc(C)c4)oc3C)C2)CC1 (configuration not stated)	Marburg entry inh inconclusive, Lassa entry inh inconclusive, FMDV inh inconclusive, HCMV inh -73.3
CCc1ccc(NC(=O)Cn2cnc3sc(C)c(S(=O)(=O)N4CCN(c5ccccc5OC)CC4)c3c2=O)cc1	Marburg entry inh inconclusive, FMDV inh inconclusive
Clc1ccc(-c2nc3ccccn3c2CN2CCCCC2)cc1	FMDV inh inconclusive, HCMV inh -77 (no result: VACV mCherry inh, Marburg entry inh, Lassa entry inh, VACV Venus inh)
CCN(CC)c1ccc(C(=O)n2cnc3ccccc32)cc1	VACV mCherry inh 14µM, Marburg entry inh inconclusive, Lassa entry inh inconclusive, VACV Venus inh inconclusive
COc1ccc(CCNC(=O)c2ccc3c(c2)OCCO3)cc1	Marburg entry inh inconclusive, Lassa entry inh inconclusive
CCN(C(=O)COC(=O)CCOc1ccc(C(C)(C)C)cc1)c1c(N)n(Cc2ccccc2)c(=O)[nH]c1=O	FMDV inh inconclusive, HCMV inh -66.1 (no result: VACV mCherry inh, Marburg entry inh, Lassa entry inh, VACV Venus inh)
CC(C)Cn1cc(C(=O)N2CCN(c3ccccn3)CC2)c2c3ccccc3n(C)c2c1=O	Marburg entry inh 16µM, Lassa entry inh 6.5µM (no result: VACV mCherry inh, VACV Venus inh)
COc1cccc(CNC(=O)CSc2cc(C)[nH]c(=O)n2)c1	none (no result: Marburg entry inh)
Nc1ccc(C(Cc2ccnc3ccccc23)Cc2ccnc3ccccc23)cc1	none (no result: Marburg entry inh, Lassa entry inh, FMDV inh, HCMV inh)
CC1(C)CC(=O)c2cc(C(=O)N3CCCC(C)(C)C3)c(=O)n(-c3ccccc3)c2C1	HCMV inh -77 (no result: VACV mCherry inh)
CCOc1ccc(NC(=O)Cn2nc(SC)c(S(=O)(=O)c3ccccc3)c2N)cc1	none (no result: Marburg entry inh)
CCOc1ccc(-c2nc(CSCC(=O)NCc3ccc(Cl)cc3)c(C)o2)cc1	VACV mCherry inh inconclusive, FMDV inh inconclusive, VACV Venus inh inconclusive, HCMV inh -66.0 (no result: Marburg entry inh)
COc1ccc(C(=O)Nc2nc3ccccc3s2)c(OC)c1	Marburg entry inh inconclusive, Lassa entry inh inconclusive, FMDV inh 0.13µM, HCMV inh -97
Cc1cc(NC(=O)COC(=O)c2cccc(O)c2)no1	HCMV inh -65 (no result: Marburg entry inh, Lassa entry inh)
CC(C)CNc1cccc2c1S(=O)(=O)N[C@@H](C)CO2	none (no result: VACV mCherry inh, Marburg entry inh, Lassa entry inh, FMDV inh, VACV Venus inh)
O=C(Cn1c(-c2cccs2)cc2cc(F)ccc21)NCCCN1CCN(c2ccccc2F)CC1	Lassa entry inh inconclusive, HCMV inh inconclusive (no result: Marburg entry inh)
Nc1c(C(=O)Nc2nc3ccccc3s2)sc2nc(-c3cccs3)ccc12	Marburg entry inh 5.8µM, Lassa entry inh 6.51µM (no result: VACV mCherry inh, VACV Venus inh, HCMV inh)
Oc1cccc2c(NC(=S)Nc3ccc(OC(F)F)cc3)cccc12	VACV mCherry inh inconclusive, Marburg entry inh inconclusive, Lassa entry inh inconclusive, FMDV inh inconclusive, HCMV inh -98.8
O=C(N[C@@H]1c2ccccc2C2(CCN(C(=O)c3ccc4c(c3)OCCO4)CC2)[C@H]1O)c1cccnc1	none (no result: Marburg entry inh, Lassa entry inh, HCMV inh)
CCOc1ccc(CCNc2nc3c(c(=O)n(C)c(=O)n3C)n2CC)cc1OCC	Marburg entry inh inconclusive, Lassa entry inh inconclusive, HCMV inh -97 (no result: VACV mCherry inh, VACV Venus inh)
Cc1cccc2cc3c(N)c(C#N)sc3nc12	Marburg entry inh inconclusive, HCMV inh -63.5
Cc1nonc1OCCCNc1ccc([N+](=O)[O-])cc1Cl	HCMV inh -78
C[N+]1(CC(=O)c2ccc(I)cc2)CCCc2ccccc21 (configuration not stated)	none (no result: Marburg entry inh, Lassa entry inh, FMDV inh, HCMV inh)
O=C(NNc1ccccc1)c1sc2ccccc2c1Cl	none (no result: Marburg entry inh, Lassa entry inh, FMDV inh, HCMV inh)
O=C(O)CSc1nc2ccccc2nc1N1CCCCC1	none
COc1ccc(C(=O)C=CNNC(=O)c2ccc(Cl)cc2)cc1	VACV mCherry inh inconclusive, Marburg entry inh inconclusive, Lassa entry inh 5.6µM
Cc1ccc(-n2cc(CNCCCn3ccnc3C)c(-c3ccc(F)cc3)n2)cc1	VACV mCherry inh inconclusive, Marburg entry inh inconclusive, Lassa entry inh inconclusive, VACV Venus inh inconclusive, HCMV inh -81.7
CCn1c(=O)c2c3c(sc2n(C)c1=O)CCC3	HCMV inh inconclusive (no result: VACV mCherry inh, VACV Venus inh)
CCOC(=O)C1(Cc2ccc(OC)cc2)CCN(C(=O)CCN2CCCC2=O)CC1	HCMV inh -76 (no result: VACV mCherry inh, Marburg entry inh, Lassa entry inh, VACV Venus inh)
COc1cccc2sc(Nc3nnc(-c4ccccc4Cl)o3)nc12	VACV mCherry inh inconclusive, Marburg entry inh inconclusive, Lassa entry inh inconclusive, HCMV inh -60
CCn1nc(C)c(CNC(=O)c2cc(COc3ccc(F)cc3Cl)on2)c1C	FMDV inh inconclusive, HCMV inh -85 (no result: VACV mCherry inh, Marburg entry inh, Lassa entry inh, VACV Venus inh)
COc1ccc(NC(=O)C2Cc3c(-c4ccccc4Oc4ccccc4)ccnc3O2)cn1 (configuration not stated)	none (no result: Marburg entry inh, Lassa entry inh)
CC/C(=N\N1CCCCCC1)c1c(O)n(-c2ccccc2C)c(=O)[nH]c1=O	VACV mCherry inh inconclusive, Lassa entry inh 10µM, FMDV inh inconclusive, HCMV inh inconclusive
CC(C)C[C@@H](NC(=O)OC(C)(C)C)C(=O)N1O[C@]23C=C[C@]14C[C@@H](O)CC[C@]4(C)C2CC[C@]1(C)[C@@H]([C@H](C)/C=C/[C@H](C)C(C)C)CC[C@H]13 (some centres not stated)	none (no result: VACV mCherry inh, Marburg entry inh, Lassa entry inh, FMDV inh, VACV Venus inh)
Oc1ccc(NCc2ccccc2OCc2ccccc2)cc1	Marburg entry inh inconclusive, Lassa entry inh inconclusive, HCMV inh inconclusive
Brc1cc2ccccc2[n+](Cc2ccccc2)c1	HCMV inh -101 (no result: Marburg entry inh, Lassa entry inh)
COc1ccc(NC2Oc3cc4c(cc3C(c3cc(OC)c(OC)c(OC)c3)C2C)OCO4)cc1 (configuration not stated)	VACV mCherry inh inconclusive, Marburg entry inh inconclusive, Lassa entry inh inconclusive, VACV Venus inh inconclusive, HCMV inh -77
CC1(C)CC(=O)c2cc(C(=O)O)c(=O)n(-c3ccccc3)c2C1	Marburg entry inh inconclusive (no result: VACV mCherry inh, VACV Venus inh)
CCOC(=O)c1c(NC(=O)C2c3ccccc3Oc3ccccc32)sc(C(C)=O)c1C	Marburg entry inh inconclusive, Lassa entry inh inconclusive, HCMV inh -82 (no result: FMDV inh)
O=S(=O)(NCCc1csc(-c2cccnc2)n1)c1cc(F)ccc1F	HCMV inh -61
COc1ccc(/C=C/C(=O)c2cc(F)ccc2OC(=O)c2ccc(OC)c(OC)c2)cc1OC	Marburg entry inh inconclusive, Lassa entry inh inconclusive, FMDV inh inconclusive (no result: VACV mCherry inh, VACV Venus inh)
COCCNC(=O)/C(C#N)=C/c1ccc(SC)cc1	none
COC(=O)c1ccccc1-c1cc(C)cc2c1OC(CNC(=O)c1ccn(C)n1)C2 (configuration not stated)	none (no result: Marburg entry inh, Lassa entry inh, HCMV inh)
